Results filed as inconclusive are left out. Unmarked numbers belong to inactive results. Activity calls are given as the source filed them. Calls come from the whole dose curve; as a rule, active = well fitted inhibition curve with a large enough effect; inconclusive = small, poorly fitted or top-dose-only effect; inactive = flat fitted curve, though single readings scatter.
Tested on: CRL-7250
Assay: Cytotoxic Profiling of Annotated Libraries Using Quantitative High-Throughput Screening (AID 1296008); note: nearly all actives have a fitted effect of over 60% in size
Conditions: Five cell lines viability, CellTiter-Glo ATP luminescence, 48-72 h; max response: stronger effect = lower value
Outline: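 Cells exposed to compounds for 48 or 72 hr at 37 degrees Celsius. Viability read as ATP-coupled luminescence with CellTiter-Glo after 10 min at room temperature.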
% is set by controls: 0 for no effect and ±100 for the full control effect; potency is the fitted concentration of half-maximal effect.

| Structure (SMILES) | max response [%] | outcome | Potency |
| --- | --- | --- | --- |
| C[C@]12C=C[C@@]3(CCC4[C@](C)(CO)CCC[C@@]4(C)C3CC1)C2 (stereo partly specified) | -1.08 | – | – |
| c1ccc(N2CCN(CCc3nn[nH]n3)CC2)cc1 | 4.82 | – | – |
| O=C1OCC(c2ccccc2)=C1Cc1ccccc1 | -11.2 | – | – |
| CC1CCN(C(=O)CC#N)CC1N(C)c1ncnc2[nH]ccc12 (stereo unspecified) | 0.271 | – | – |
| CC(=O)N[C@H]1[C@H](O[C@H]2CC[C@@]3(C)C(CC[C@]4(C)C3CC=C3[C@@H]5CC(C)(C)CC[C@]5(C(=O)OC5OCC(O)C(O)C5O)CC[C@]34C)C2(C)C)O[C@H](COC2OC(C)C(O)C(OC3OC(C)C(O)C(O)C3O)C2O)[C@@H](O)[C@@H]1O (stereo partly specified) | -6.06 | – | – |
| COC(=O)C[C@H]1C(C)(C)[C@H](OC(C)=O)C2CC3=C4CC(=O)O[C@@H](c5ccoc5)[C@]4(C)CCC3[C@@]1(C)C2=O (stereo partly specified) | 3.53 | – | – |
| C[C@H]1CC[C@@]2(OC1)O[C@H]1CC3C4CC[C@H]5C[C@@H](O)[C@H](O)C[C@]5(C)C4=CC(=O)[C@]3(C)[C@H]1[C@@H]2C (stereo partly specified) | -0.885 | – | – |
| CS(=O)(=O)c1ccc([C@H](CC2CCCC2)C(=O)Nc2nccs2)cc1 | 1.1 | – | – |
| CC(C)(C)OC(=O)N1CCC(OCc2nc(-c3ccncc3)no2)CC1 | -15.9 | – | – |
| COc1cc2c(cc1OC)N1C(=O)C[C@]34C=CCN5CC[C@@H]2[C@@H](CC3)[C@]514 | – | inactive | – |
| CN(c1ccccc1CNc1nc(Nc2ccc3c(c2)CC(=O)N3)ncc1C(F)(F)F)S(C)(=O)=O | – | – | 16.4 µM (active) |
